Results as given in ChEMBL document CHEMBL4513146, “CO-ADD screening of Karazin Kharkiv National University (Ukraine) compounds”.
Entries with a potency or affinity are not part of this list.

How the values were obtained:
Staphylococcus aureus = conditions: Concentration 32 ug.mL-1;; ASSAY_TEST Inhibition of Bacterial Growth; detection method Absorption (OD600); MEDIA CAMHB; plate type 384well; NBS; CORNING #3640; time 18 hr
Escherichia coli = conditions: Concentration 32 ug.mL-1;; ASSAY_TEST Inhibition of Bacterial Growth; detection method Absorption (OD600); MEDIA CAMHB; plate type 384well; NBS; CORNING #3640; time 18 hr

CCc1ccc(NC(=O)Cn2nc3n(Cc4ccco4)c(=O)c4sccc4n3c2=O)cc1
Inhibition (Staphylococcus aureus): -4.41%
Inhibition (Escherichia coli): -6.35%

Cc1cc(C)cc(Oc2nccn3c(=O)n(CC(=O)Nc4cccc(Cl)c4)nc23)c1
Inhibition (Staphylococcus aureus): -12.18%
Inhibition (Escherichia coli): -3.44%

COc1cccc(Oc2nccn3c(=O)n(CC(=O)NC4CCCCC4)nc23)c1
Inhibition (Staphylococcus aureus): 3.01%
Inhibition (Escherichia coli): -4.58%

Cc1cc(C)cc(N(Cc2ccc(Cl)cc2)S(=O)(=O)c2cccn3c(C)nnc23)c1
Inhibition (Staphylococcus aureus): 9.89%
Inhibition (Escherichia coli): -11.68%

CCc1ccc(NC(=O)CSc2nnc3ccc(C(=O)Nc4cccc(F)c4)cn23)cc1
Inhibition (Staphylococcus aureus): 9.49%
Inhibition (Escherichia coli): -4.13%

COc1cccc(-c2noc(Cn3nc4ccc(-c5ccccc5)nn4c3=O)n2)c1OC
Inhibition (Staphylococcus aureus): 13.66%
Inhibition (Escherichia coli): -2.67%

COC(=O)c1ccccc1NC(=O)Cn1nc2c3cc(-c4ccc(Cl)cc4)nn3ccn2c1=O
Inhibition (Staphylococcus aureus): 10.87%
Inhibition (Escherichia coli): 6.58%

CCc1ccc(N(Cc2cccc(F)c2)S(=O)(=O)c2cccn3c(CC)nnc23)cc1
Inhibition (Staphylococcus aureus): 13.65%
Inhibition (Escherichia coli): -0.18%

O=C(Cn1nc2c(N3CCOCC3)nccn2c1=O)NCc1cccs1
Inhibition (Staphylococcus aureus): 22.65%
Inhibition (Escherichia coli): 1.24%

COc1cccc(-n2ccn3c(SCC(=O)c4ccc(C)cc4C)nnc3c2=O)c1
Inhibition (Staphylococcus aureus): 12.17%
Inhibition (Escherichia coli): -2.43%

CC(C)(C)Sc1ccc2nn(CC(=O)Nc3ccccc3C(F)(F)F)c(=O)n2n1
Inhibition (Staphylococcus aureus): 6.28%
Inhibition (Escherichia coli): -2.49%

COc1cc(NC(=O)CSc2nnc3c(=O)n(-c4cccc(OC)c4)ccn23)cc(OC)c1
Inhibition (Staphylococcus aureus): 2.57%
Inhibition (Escherichia coli): -9.3%

COc1ccc(Cl)cc1NC(=O)CSc1nc2ccccc2n2c(C(C)C)nnc12
Inhibition (Staphylococcus aureus): -6.36%
Inhibition (Escherichia coli): -1.47%

COc1ccc(-c2cc3c4nnc(CCC(=O)NCc5cccs5)n4ccn3n2)cc1
Inhibition (Staphylococcus aureus): 11.44%
Inhibition (Escherichia coli): 4.51%

CSc1cccc(NC(=O)Cn2nc3ccc(SC(C)(C)C)nn3c2=O)c1
Inhibition (Staphylococcus aureus): -2.88%
Inhibition (Escherichia coli): 1.52%

COc1ccc(C)cc1NC(=O)Cn1nc2ccc(SCc3ccc(Cl)cc3)nn2c1=O
Inhibition (Staphylococcus aureus): 8.35%
Inhibition (Escherichia coli): -14.85%

Cc1ccc(CN(c2ccc3c(c2)OCO3)S(=O)(=O)c2ccc3nnc(C)n3c2)cc1
Inhibition (Staphylococcus aureus): -0.98%
Inhibition (Escherichia coli): -3.16%

Cc1cc(C)c(NC(=O)Cn2nc3c4cc(-c5ccc(C)c(C)c5)nn4ccn3c2=O)c(C)c1
Inhibition (Staphylococcus aureus): -7.12%
Inhibition (Escherichia coli): -12.18%

CC(C)c1nnc2c(=O)n(CC(=O)Nc3cccc(Br)c3)c3ccccc3n12
Inhibition (Staphylococcus aureus): 13.16%
Inhibition (Escherichia coli): -0.75%

CCCCc1ccc(NC(=O)Cn2nc3c(N4CCN(c5ccccc5C)CC4)nccn3c2=O)cc1
Inhibition (Staphylococcus aureus): 0.53%
Inhibition (Escherichia coli): -13.2%

Cc1ccc(NC(=O)Cn2nc3c(Oc4ccccc4Cl)nccn3c2=O)cc1F
Inhibition (Staphylococcus aureus): 7.48%
Inhibition (Escherichia coli): -2.62%

Cc1ccc(CN(c2ccc(C(C)C)cc2)S(=O)(=O)c2cccn3cnnc23)cc1
Inhibition (Staphylococcus aureus): 21.94%
Inhibition (Escherichia coli): 4.59%

CCOC(=O)c1ccc(NC(=O)Cn2nc3c(Oc4ccccc4)nccn3c2=O)cc1
Inhibition (Staphylococcus aureus): -0.24%
Inhibition (Escherichia coli): -4.26%

CSc1cccc(NC(=O)Cn2nc3c(Sc4cccc(F)c4)nccn3c2=O)c1
Inhibition (Staphylococcus aureus): 2.75%
Inhibition (Escherichia coli): -0.46%

O=c1c2sccc2n2c(=O)n(Cc3cccc(C(F)(F)F)c3)nc2n1Cc1cccs1
Inhibition (Staphylococcus aureus): 22.09%
Inhibition (Escherichia coli): 2.86%

Cc1cc(C)cc(N(Cc2c(F)cccc2Cl)S(=O)(=O)c2cccn3cnnc23)c1
Inhibition (Staphylococcus aureus): 4.69%
Inhibition (Escherichia coli): -4.41%

Cc1ccc(NC(=O)Cn2nc3ccc(SC(C)(C)C)nn3c2=O)cc1C
Inhibition (Staphylococcus aureus): -0.92%
Inhibition (Escherichia coli): 2.46%

COc1ccccc1N1CCN(C(=O)Cn2nc3ccc(-c4ccc(Cl)cc4)nn3c2=O)CC1
Inhibition (Staphylococcus aureus): 8.63%
Inhibition (Escherichia coli): 0.78%

O=c1c2nnc(SCc3ccc(Cl)cc3)n2ccn1-c1ccc(F)cc1
Inhibition (Staphylococcus aureus): 4.01%
Inhibition (Escherichia coli): 2.84%

COc1ccc(-c2cc3c4nnc(SCC(=O)NCc5ccccc5Cl)n4ccn3n2)cc1
Inhibition (Staphylococcus aureus): -4.22%
Inhibition (Escherichia coli): -7.58%

O=c1n(Cc2cccc(C(F)(F)F)c2)nc2ccc(S(=O)(=O)N3CCCCC3)cn12
Inhibition (Staphylococcus aureus): 14.29%
Inhibition (Escherichia coli): 0.28%

COc1ccc(-c2cc3c4nn(CC(=O)Nc5cc(C)cc(C)c5)c(=O)n4ccn3n2)cc1
Inhibition (Staphylococcus aureus): 1.97%
Inhibition (Escherichia coli): 7.1%
